PubChem BioAssay (NCI)
Compounds without any hit were thinned out: in the full panel of roughly 79,000, 15% have a hit. No stated cut-off is given here; in the data, active means growth inhibition above about 70%; inactive means the rest.

Legend:
[1] = NCI Yeast Anticancer Drug Screen. Data for the rad50 strain (AID 155);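 further: 0% = growth of vehicle-only cultures of the same strain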; conditions: S. cerevisiae rad50 strain growth inhibition; at 50.0 µM; active compounds read high
Outline: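 Growth of the mutant yeast was measured after compound exposure and referenced to vehicle-treated cultures.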

[2] = NCI Yeast Anticancer Drug Screen. Data for the mec2-1 strain (AID 157); conditions: S. cerevisiae mec2-1 strain, at 50.0 µM, active compounds read high
Outline: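 Test agents were screened against the mec2-1 yeast strain, with defined DNA repair or cell cycle alteration. Growth was scored as inhibition against vehicle-only controls.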

[3] = NCI Yeast Anticancer Drug Screen. Data for the sgs1 mgt1 strain (AID 161);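 further: 0% = growth of cultures given vehicle only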; conditions: S. cerevisiae sgs1 mgt1 strain, at 50.0 µM, active compounds read high
Outline: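 Test agents were incubated with a DNA-repair-mutant yeast strain. Growth was then read and compared against vehicle-treated controls.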

[4] = NCI Yeast Anticancer Drug Screen. Data for the cln2 rad14 strain (AID 165);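 further: 0% = growth equal to vehicle treated cultures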; conditions: S. cerevisiae cln2 rad14 strain, at 50.0 µM, active compounds read high
Outline: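 Growth of compound-exposed yeast (cln2 rad14 genotype) measured and expressed as inhibition relative to vehicle.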

[5] = NCI Yeast Anticancer Drug Screen. Data for the bub3 strain (AID 167); conditions: S. cerevisiae bub3 mutant strain, at 50.0 µM, active compounds read high
Outline: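 Whole-cell yeast assay. The mutant strain was incubated with compounds, and growth inhibition was determined by comparison with vehicle-treated cells.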

[6] = NCI Yeast Anticancer Drug Screen. Data for the mlh1 rad18 strain (AID 175); conditions: S. cerevisiae mlh1 rad18 strain growth inhibition; at 50.0 µM; active compounds read high
Outline: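 In this whole-cell yeast screen, a strain with altered DNA damage repair is challenged with compound, and its growth is measured against matched vehicle-treated controls.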

Measured: growth inhibition

O=C(O)C(c1cccs1)C1(O)CCCCC1 (configuration not stated)
inactive: [1] -0.75% | [2] -7.2% | [3] -2.25% | [4] -1.65% | [5] -2.5% | [6] -5.3%

NC(=O)c1ncc[nH]c1=O
inactive: [1] -0.65% | [2] 5.35% | [3] -12.6% | [4] 1.7% | [5] 4.2% | [6] -9.15%

Nc1cc2c(cc1I)-c1ccccc1C2O (configuration not stated)
inactive: [1] 1.65% | [2] 4.55% | [3] -12.8% | [4] -2.9% | [5] 11.2% | [6] -8.75%

COc1ccc2[nH]c(=O)cc(C)c2c1
inactive: [1] -5.35% | [2] -4.1% | [3] -1.6% | [4] -37.7% | [5] 18.9% | [6] -85.3%

Cc1cc(C)c(NC(=O)c2cc(C(=O)O)c(C(=O)Nc3c(C)cc(C)cc3C)cc2C(=O)O)c(C)c1
inactive: [1] 8.7% | [2] 2.5% | [3] -15.6% | [4] -7.1% | [5] 2.5% | [6] -1.55%

Oc1ccccc1C1SCSCS1
inactive: [1] 14.8% | [2] 12.9% | [3] 14.1% | [4] -3.3% | [5] -10.4% | [6] 5.85%

CCC(=O)C(C)C1=Nc2nnc(CCCCCCCc3nnc4n3C(=O)C(C(C)C(=O)CC)=N4)n2C1=O (configuration not stated)
inactive: [1] -13.7% | [2] 12.3% | [3] 11.8% | [4] -7.4% | [5] -3.05% | [6] -4.35%

CC1(C)OC(C(CCl)OS(C)(=O)=O)C(C(CCl)OS(C)(=O)=O)O1 (configuration not stated)
inactive: [1] 4.2% | [2] -6.1% | [3] -5.7% | [4] 24.9% | [5] -3.5% | [6] 6.95%

NS(=O)(=O)N1CN(S(N)(=O)=O)CN(S(N)(=O)=O)C1
inactive: [1] -3.4% | [2] 4.1% | [3] 2.65% | [4] -18.6% | [5] 9.75% | [6] 13.4%

O=C1c2ccccc2C(=O)N1CCc1ccccn1
inactive: [1] 5.5% | [2] -6% | [3] 3.95% | [4] -27.1% | [5] -0.45% | [6] -22.9%

CC(=O)Nc1ccc(/C=C2\C(=O)Nc3ccccc32)cc1
inactive: [1] -15.4% | [2] -20.1% | [3] -23% | [4] -11.8% | [5] -8.5% | [6] -5.9%

C(=N/NC(=N/N=C/c1ccccc1)N/N=C/c1ccccc1)/c1ccccc1
inactive: [1] 28.8% | [2] 23.1% | [3] 46.6% | [4] 28.3% | [5] 5.65% | [6] 24.1%

O=C(NC(=S)Nc1ccc(Cl)c(Cl)c1)c1cccc([N+](=O)[O-])c1
inactive: [1] -6.45% | [2] 3.35% | [3] 10.9% | [4] 0.65% | [5] -3.2% | [6] 5.7%

CCCCC1=C(C)CCC1=O
inactive: [1] 17.9% | [2] 8.9% | [3] 8.7% | [4] 6.55% | [5] 2.85% | [6] 4.85%

COc1ccc(CCNc2ncc([N+](=O)[O-])cc2N)cc1OC
inactive: [1] 5.15% | [2] -8.75% | [3] -10.8% | [4] -20.9% | [5] 6.25% | [6] 2.75%

Nc1ncnc2c1ncn2CCOCC(O)CO (configuration not stated)
inactive: [1] -0.75% | [2] -4.3% | [3] -5.95% | [4] -15.4% | [5] -7.7% | [6] -19.9%

Cc1cc(C=O)c(C)[nH]1
inactive: [1] 3.9% | [2] -3.55% | [3] -2.4% | [4] -11.2% | [5] 1.55% | [6] -4.4%

Cc1ccccc1C(=O)NNC(=O)c1cccc2ccccc12
inactive: [1] 27.6% | [2] -24.9% | [3] 7.9% | [4] 3.65% | [5] 0.45% | [6] 6.95%

CCC(=O)[C@@]1(OC(C)=O)CC[C@H]2[C@@H]3CCC4=CC(=O)CC[C@]4(C)[C@H]3CC[C@@]21C
inactive: [1] 28.1% | [2] 17.5% | [3] 30.9% | [4] 36.7% | [5] 26.9% | [6] 16%

COc1ccccc1NC(=O)/C(Cc1nc2ccc([N+](=O)[O-])cc2[nH]c1=O)=N\NC(=O)C[N+](C)(C)C
inactive: [1] 31.6% | [2] 23.4% | [3] 7.3% | [4] -26.2% | [5] 25.4% | [6] 13.2%

OCC1CC(O)CN2CCc3c([nH]c4ccccc34)C2C1 (configuration not stated)
inactive: [1] 4.6% | [2] 3.25% | [3] 11.3% | [4] -5.2% | [5] 0.1% | [6] 2.8%

Cc1nnc2ncccn12
inactive: [1] 31.1% | [2] -10.3% | [3] 8.4% | [4] -0.1% | [5] 0.55% | [6] -42.2%

CCCCCP(=O)(CCCCC)C1CCCC1
inactive: [1] -0.6% | [2] 11.2% | [3] -2.3% | [4] 1.75% | [5] 49.1% | [6] -0.65%

CCOC(=O)c1ccc(N=C2C(=S)N(c3ccc(C(=O)OCC)cc3)C(=N)N2/N=C/c2ccccc2)cc1
inactive: [1] 19.4% | [2] 13.4% | [3] 11.5% | [4] -4.55% | [5] 31.9% | [6] 1.95%

CCC(=O)Oc1ccc(CCC(C)=O)cc1
inactive: [1] -0.55% | [2] -6.35% | [3] -14.2% | [4] -38.9% | [5] -10.6% | [6] 30.5%

CC(=O)Nc1cc(C)cc(Br)c1
inactive: [1] -6.85% | [2] -4.1% | [3] -10.1% | [4] 9.05% | [5] 1.5% | [6] -9.55%

CCC[n+]1cccc(C#N)c1
inactive: [1] 6.15% | [2] 5.4% | [3] -7.35% | [4] -24.9% | [5] -4.2% | [6] 22.2%

O=C(/C=C(\C(=O)c1ccccc1)c1ccccc1)c1ccc(-c2ccccc2)cc1
inactive: [1] 8.2% | [2] -2.35% | [3] -3.15% | [4] -6.9% | [5] -3.45% | [6] -16.9%

COc1cc2c(cc1OC)C1=Cc3cc(OC)c(OC)cc3C(C)N1C=C2 (configuration not stated)
inactive: [1] 6.15% | [2] -6.3% | [3] -26.6% | [4] -18.6% | [5] -23.9% | [6] -16.7%

C/C(N=NC(=S)N(C)C)=C1\C=CC=CN1O
inactive: [1] -0.25% | [2] 11.8% | [3] 8.1% | [4] 55.6% | [5] 23.1% | [6] 38.9%

CCNC(=O)OCCN(C)CCOC(=O)NCC
inactive: [1] -10% | [2] 9.55% | [3] -4.15% | [4] -20% | [5] -7.7% | [6] -0.7%

O=C(c1ccccc1)C(c1ccccc1)C1(O)C(=O)Nc2ccc(Br)cc21 (configuration not stated)
inactive: [1] 0.9% | [2] 7.35% | [3] -0.15% | [4] 16.1% | [5] 54.9% | [6] 7.1%

Cc1ccc(S(=O)(=O)NCCN)cc1
inactive: [1] 9.45% | [2] 11.2% | [3] 24.2% | [4] -19.5% | [5] -6.4% | [6] -3.3%

CCc1c2c(nc3ccc(O)cc13)-c1cc3c(c(=O)n1C2)COC(=O)[C@]3(O)CC
inactive: [1] 33.2% | [2] -5.5% | [3] -5.9% | [4] 10.6% | [5] 7.5% | [6] -7.25%

COc1ccc(OC)c(C(c2cc(OC)ccc2OC)C(Cl)(Cl)Cl)c1
inactive: [1] 0.45% | [2] -13.2% | [3] -5.3% | [4] -6.45% | [5] -6% | [6] 14.6%

CC(=O)c1cc2c(cc1C)C(C)CCC2(C)C (configuration not stated)
inactive: [1] -7% | [2] -29.4% | [3] -9.6% | [4] -6.1% | [5] 1.9% | [6] -22.5%

Nc1ccc(S(=O)(=O)NO)cc1
inactive: [1] -12.1% | [2] -3.95% | [3] -2.55% | [4] -27.1% | [5] -2.2% | [6] 11.3%
